Bioassay records (PubChem BioAssay)
A selection: hits, their analogues and other compounds. The true share with any hit is near 1.2%.
KCNH2 WT inh: blocks the wildtype human KCNH2 potassium channel; Q12809; U2OS, BacMam KCNH2, thallium flux FluxOr; active compounds read low; activity change, % at 1.84 µM; 340,000 tested, 0.37% active; AID 720551;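 active = maximum activity change below -70%; inconclusive = maximum activity change between -70% and -50%; inactive = maximum activity change above -50%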; note: % is set by controls: 0 for no effect and ±100 for the full control effect
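U2OS cells were transduced with wild-type KCNH2 virus (2.03 x 10^8 / mL) for 4 h at room temperature, then cultured overnight at 37 C. Thallium flux was read with FluxOr dye. Rate constants were normalized to DMSO controls.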
TRPV1 ag: activates the human vanilloid receptor TRPV1; Q8NER1; TRPV1-expressing cells, Fluo-8 calcium influx, agonist mode; activation, % at 8.33 µM; 320,000 tested, 0.19% active; AID 540275; in the data active = activation above about 80%; inconclusive = between about 30% and that limit; note: 0% is about no effect
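Fluo-8 calcium influx in TRPV1-expressing cells, kinetic read (ex 480/em 520 nm). Compound added and read 3 min for agonist activity, followed by capsaicin at EC20 final and 2 min further read for enhancement.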
TRPV1 potentiator: human TRPV1 potentiation; TRPV1-expressing cells, Fluo-8 calcium influx, capsaicin EC20 potentiation; potentiation, % at 8.33 µM; Q8NER1; 320,000 tested, 0.02% active; in the data active = potentiation above about 80%; inconclusive = between about 30% and that limit; note: 0% is about no effect
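TRPV1-expressing cells were cultured overnight at 35.5C and loaded with Fluo-8 calcium dye for 40 to 90 min at room temperature. After a 10 s baseline, compound was added and calcium influx was read kinetically for 3 min (ex 480/em 520 nm).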
KCNH2 3.1 block: KCNH2 3.1 (human) potassium channel inhibition; U2OS KCNH2 3.1, thallium flux FluxOr; active compounds read low; activity change, % (tested at about 1.8 µM); 340,000 tested, 0.95% active; AID 720553;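 active = maximum activity change below -70%; inconclusive = maximum activity change from -70% to -50%; inactive = maximum activity change above -50%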;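 note: thallium influx rate constant from kinetic fluorescence after stimulation buffer; % is set by controls: 0 for no effect and ±100 for the full control effect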
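Thallium flux via FluxOr fluorescence (Red40 quencher, 45 min loading) in U2OS cells virally expressing the KCNH2 3.1 isoform (1.77 x 10^8 /mL virus, overnight at 37 C). Rate constants from 2-min kinetic reads post-stimulation, normalised to positive and negative controls.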
Numbers without * were called inactive; ? = inconclusive; · = no result shown.

SMILES	KCNH2 WT inh	TRPV1 ag	TRPV1 potentiator	KCNH2 3.1 block
COC(=O)C1=C(c2cccc(OC)c2OC)C[C@@H]2CC[C@H]1N2C(=O)NCc1ccccc1	1	·	·	-11
CC(=O)Nc1nnc(CCN(CCc2nnc(NC(C)=O)s2)[N+](=O)[O-])s1	-8	8	16	-2
CN1CCN(c2ccc(Cl)cc2N)CC1	-5	-1	-3	-13
COc1cc(/C=C2\C[C@H]3[C@@H]4CC=C5C[C@@H](N6CCCC6)CC[C@]5(C)[C@H]4CC[C@]3(C)[C@H]2O)cc(OC)c1OC	-6	·	·	·
COC(=O)C(O)(c1ccc(N=Cc2ccccc2O)c(C)c1)C(F)(F)F (configuration not stated)	-113*	2	-2	5
CCOC(=O)C1(CCOc2ccccc2)CCN(C2Cc3ccccc3C2)CC1	-11	2	1	-121*
Cn1c(O)c(/C=C/C=Nc2ccccc2)c(=O)n(C)c1=O	-88*	14	-12	1
CCN1/C(=C/C=C/C2=[N+](CC)c3ccccc3C2(C)C)C(C)(C)c2ccccc21	-131*	·	·	-77*
CCOc1cc2c(cc1OCC)-n1cccc1C(c1ccc(OC(F)F)cc1)NC2 (configuration not stated)	-13	2	24	-82*
O=[N+]([O-])c1ccc(N(CCO)CCO)c2c1no[n+]2[O-]	-34	·	·	-92*
O=C(Cn1cnc2sc3c(c2c1=O)CCCC3)NCCCC(=O)N1CCC2(CC1)OCCO2	-11	1	7	13
Oc1ccc2c3c1O[C@H]1c4[nH]c5ccccc5c4C[C@@]4(O)[C@@H](C2)N(CC2CC2)CC[C@]314	34	2	7	-70*
COc1ccc(CN2CC=C(c3ccc(F)cc3)CC2)cc1Br	11	2	-3	-139*
CN1CC(C(=O)c2ccc([N+](=O)[O-])cc2)C(c2ccc(Cl)cc2)C1 (configuration not stated)	-13	6	9	-73*
COc1ccc(NP(=O)(Oc2ccc(Cl)cc2)Oc2ccc(Cl)cc2)cc1OC	-30	3	5	-113*
CCOC(=O)C1(c2ccccc2)CCN(CCC(C#N)(c2ccccc2)c2ccccc2)CC1	-45	·	·	-88*
CSc1ccc(C(=O)C2CCCN(Cc3cc4ccccc4[nH]3)C2)cc1 (configuration not stated)	-18	17	1	-104*
CC1CCCCC12C(=O)NC(=O)NC2=O (configuration not stated)	-7	·	·	7
CN1CCN(c2ccc(N)cc2Cl)CC1	-2	-14	85*	0
O=C(NC(=C(Cl)Cl)P(=O)(c1ccccc1)c1ccccc1)c1ccccc1	0	4	-3	9
Oc1ccc2c3c1O[C@H]1c4[nH]c5ccccc5c4C[C@@]4(O)C(C2)N(CC2CC2)CC[C@]314	·	-4	1	·
O=S1(=O)CC2(N3CCOCC3)CCCCC21 (configuration not stated)	-15	6	-6	-94*
CCOC(=O)c1cccc(C2=C(CNC(=O)c3nccs3)[C@H]3CC[C@@H](C2)N3Cc2ccccc2)c1	18	·	·	-84*
Cc1ccc(N2C(=O)NC(=O)/C(=C\c3cc(C)n(-c4ccc(C(=O)O)cc4)c3C)C2=O)cc1	-4	-5	3	?
O=C(c1cc(-c2ccc(Cl)cc2)n(-c2ccc(Cl)cc2Cl)n1)N1CCOCC1	-49	?	-9	-104*
SMILES	KCNH2 WT inh	TRPV1 ag	TRPV1 potentiator	KCNH2 3.1 block
CCN(CC)c1ccc(CN2CC=C(c3ccc(F)cc3)CC2)cc1	29	0	-8	-24
O=C(CCN1CC=C(c2ccccc2)CC1)NCc1ccccc1	1	·	·	-7
CN1CCCN(C(=O)COc2ccccc2Br)CC1	29	0	3	-9
CN1CCN(c2ccc([N+](=O)[O-])c3no[n+]([O-])c23)CC1	-2	4	-8	-1
Cc1ccc(Cn2nc(C(=O)Nc3ccc(Br)cc3)cc2C)cc1	-8	108*	-3	-7
CC(C)N1CCN(Cc2cccc([N+](=O)[O-])c2)CC1	0	-1	-5	3
Cc1cccc(NP(=O)(Oc2ccccc2)Oc2ccccc2)c1C	-242*	17	-1	-7
CN1CCN(c2ccc([N+](=O)[O-])c(Sc3nncn3C)c2)CC1	3	11	-7	-123*
CCOC(=O)C1(CCc2ccccc2)CCN(Cc2cccc3c2OCO3)CC1	-112*	13	-15	-97*
COC(=O)C1=C(c2ccc(F)cc2OCc2ccccc2)C[C@@H]2CC[C@H]1N2C(=O)NCc1ccc([N+](=O)[O-])cc1	-20	19	10	-88*
Clc1ccc(C(OCCN2CCCCC2)c2ccccc2)cc1 (configuration not stated)	-17	0	-11	-102*
O=C(COc1ccc(Br)cc1)N1CCN(Cc2c[nH]c3ccccc23)CC1	-80*	26	-12	-72*
CC1CCN(C(=O)CCl)CC1	5	-6	17	-6
Fc1ccc(Cn2nnnc2CN2CCC(n3nnc4cc(C(F)(F)F)ccc43)CC2)cc1	-22	-1	-11	-98*
Nc1ccccc1C(=O)OC1CSC1	-33	-12	-26	-5
COc1ccc(-n2c(O)c(C=NCCN(C)C)c(=O)[nH]c2=O)cc1	-5	1	8	-4
Cn1c(O)c(/C=C2/C=CC=N2)c(=O)[nH]c1=O	6	·	·	4
Oc1ccc(C(=C(Cl)Cl)c2ccc(O)cc2)cc1	·	-1	7	·
c1csc(CN2CCNCC2)c1	6	0	-3	7
CC/C(=N\N1CCCCCC1)c1c(O)n(-c2ccc(C)cc2)c(=O)[nH]c1=O	27	-1	-2	16
Cc1ccc(N2C(=O)NC(=O)/C(=C\c3cc(C)n(-c4cc(C(=O)O)cc(C(=O)O)c4)c3C)C2=O)cc1	-97*	-1	1	-4
CCOc1ccc(CN2CCCC(C(=O)c3ccccc3OC)C2)cc1 (configuration not stated)	-30	19	1	-84*
Cc1nc2cc(C(F)(F)F)ccc2n1C1CCN(Cc2nnnn2Cc2cccs2)CC1	-20	0	10	-75*
CCCC(C)C(=O)NC1CCSC1=O (configuration not stated)	-3	-2	-18	-83*
COC(=O)C1=C(c2ccc(F)cc2F)C[C@@H]2CC[C@H]1N2C	8	-2	14	2
O=P(CCl)(Nc1ccccc1)C(Cl)(Cl)Cl (configuration not stated)	19	-1	2	-3
C=CCC1(CCCCC)C(=O)NC(=S)NC1=O	-82*	·	·	9
Cc1cc(C)c(-n2c(O)c(/C=N/N3CCCCC3c3cccnc3)c(=O)[nH]c2=O)c(C)c1 (configuration not stated)	10	0	1	·
O=C(COc1ccc2ccccc2c1)N1CCN(Cc2c[nH]c3ccccc23)CC1	19	25	-9	-10
